These results are taken from the supplement of paper PMC10127200.

Where a name gives a salt, the structure may show the parent alone.

Experiment in all cases: Euclidean distance of Cell Painting phenotypic profile (signed KS, 77 features) to DMSO centroid (dimensionless distance); 5 or 10 uM (library dependent); higher = stronger phenotypic change vs DMSO (phenoactivity)
What all share (conditions): 48 h

The subject of one assay is 786-O. The gist of the method:
(§1)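 Library compounds were applied at 10 or 5 uM, depending on the library, with 0.1% DMSO final, for 48 h to five cancer lines and a healthy fibroblast line. After staining, cells were imaged confocally at 20X across 9 fields per well, and Harmony extracted 77 features, each scored as a signed Kolmogorov-Smirnov statistic against vehicle wells on the same plate. Phenoactivity is the Euclidean distance between each profile and the median vehicle profile, with profiles first plate-position corrected, correlation-weighted and averaged over replicates at the top dose.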

The subject of a further assay is A549. The gist of the method: as §1
For a further assay, the system named is DU145. The gist of the method: as §1
In a further assay the test system is FB. The gist of the method:
as §1

Another assay has as its system HEPG2. The gist of the method: as §1
In the next assay the test system is OVCAR4. The gist of the method:
as §1

Regarding `C=C1C(=O)[C@]23[C@H](O)[C@H]1CC[C@H]2[C@@]12CO[C@]3(O)[C@@H](O)[C@@H]1C(C)(C)CC[C@@H]2O` [Oridonin], the Euclidean distance in the assay with 786-O was 1.57; with A549, 1.32; in the assay with DU145, 1.1; with FB it was 1.01; in the assay on HEPG2, 1.03; in the assay on OVCAR4, 1.33.
Take `CCCCCCCCN=c1ccn(CCCCCCCCCCn2ccc(=NCCCCCCCC)cc2)cc1` [Octenidine Dihydrochloride]: the Euclidean distance came to 6.46 in the assay on 786-O; 4.73 with A549; 6.38 with DU145; 6.45 in the assay on FB; 4.62 with HEPG2; 6.71 in the assay on OVCAR4.
Turning to `CC(C)Cc1ccc(C(C)C(=O)O)cc1` (stereo not drawn) [Ibuprofen Lysine], the Euclidean distance in the assay with 786-O amounted to 1.27; in the assay on A549, 0.944; with DU145, 1.68; with FB, 0.93; in the assay with HEPG2 it was 1.17; in the assay on OVCAR4, 1.07.
Turning to `C[N+](C)(C)CCO.O=C([O-])C(O)C(O)C(=O)O` (stereo not drawn) [Choline bitartrate], the Euclidean distance in the assay on 786-O is 1.35; in the assay with A549 it was 1.24; in the assay on DU145, 0.973; in the assay on FB it was 1.15; in the assay with HEPG2, 0.96; in the assay on OVCAR4, 1.37.
Consider `O=C(c1ccc(F)cc1)N1CCC[C@H](c2nc(-c3ccc(F)cc3)no2)C1`, for which the Euclidean distance in the assay with 786-O turned out to be 1.35; in the assay with A549, 0.726; in the assay on DU145, 0.856; in the assay on FB, 1.17; in the assay on HEPG2 it was 0.656; in the assay with OVCAR4, 0.832.
Turning to `NC(N)=Nc1nc(CSCC/C(N)=N/S(N)(=O)=O)cs1` [Famotidine], the Euclidean distance with 786-O was 1.72; with A549, 0.931; in the assay on DU145 it was 1.5; in the assay with FB, 1.11; in the assay with HEPG2, 2.27; in the assay on OVCAR4, 1.1.
In the case of `CC(C)C[C@@H](C=O)NC(=O)[C@H](CC(C)C)NC(=O)[C@H](CC(C)C)NC(=O)OCc1ccccc1`, the Euclidean distance in the assay with 786-O is 3.8; in the assay with A549, 3.23; in the assay with DU145 it was 3.14; in the assay on FB it was 3.41; with HEPG2, 3.64; in the assay with OVCAR4 it was 4.07.
With `N=C(N)NC(=O)c1nc(Cl)c(N)nc1N` [Amiloride HCl], the Euclidean distance with 786-O came to 1.05; with A549, 0.988; with DU145, 0.844; in the assay on FB, 0.922; with HEPG2 it was 1.33; with OVCAR4, 0.94.
As to `CN(C)CCOC(=O)C(c1ccccc1)C1(O)CCCC1` (stereo not drawn) [Cyclopentolate Hydrochloride], the Euclidean distance amounted to 1.16 in the assay on 786-O; 0.28 in the assay on A549; 0.841 in the assay with DU145; 1.15 with FB; 0.601 in the assay on HEPG2; 1.57 in the assay with OVCAR4.
In the case of `CN1CCN(c2cc3c(cc2F)c(=O)c(C(=O)O)cn3-c2ccc(F)cc2)CC1` [Difloxacin hydrochloride], the Euclidean distance in the assay with 786-O came out at 1.51; in the assay with A549, 0.685; in the assay with DU145, 0.906; with FB, 1.1; with HEPG2 it was 0.824; in the assay on OVCAR4, 1.17.
With `CCCc1nn(C)c2c(=O)[nH]c(-c3cc(S(=O)(=O)N4CCN(C)CC4)ccc3OCC)nc12` [Sildenafil Citrate], the Euclidean distance in the assay on 786-O worked out at 1.87; in the assay with A549, 1.4; with DU145 it was 1.4; in the assay with FB it was 0.899; in the assay with HEPG2 it was 0.957; with OVCAR4, 1.28.
Regarding `CC(C)Nc1cc(-c2c[nH]c(C(=O)N[C@H](CO)c3cccc(Cl)c3)c2)c(Cl)cn1`, the Euclidean distance stood at 2.42 in the assay on 786-O; 4.11 with A549; 3.64 in the assay on DU145; 3.51 in the assay on FB; 1.79 in the assay with HEPG2; 3.1 in the assay with OVCAR4.
Turning to `Cn1cnc2c(F)c(Nc3ccc(Br)cc3F)c(C(=O)NOCCO)cc21`, the Euclidean distance in the assay on 786-O amounted to 2.04; with A549, 2.89; in the assay on DU145 it was 2.61; with FB it was 3.82; with HEPG2, 1.63; with OVCAR4, 1.91.
As for `Cc1cccc(C)c1NC(=O)C1CCCCN1C` (stereo not drawn) [Mepivacaine HCl], the Euclidean distance with 786-O amounted to 1.26; in the assay with A549 it was 0.773; in the assay on DU145 it was 0.454; in the assay on FB, 1.28; with HEPG2 it was 0.483; in the assay on OVCAR4 it was 0.914.
Regarding `Cc1[nH]c(/C=C2\C(=O)Nc3ccc(S(=O)(=O)N(C)c4cccc(Cl)c4)cc32)c(C)c1C(=O)N1CCN(C)CC1`, the Euclidean distance with 786-O was determined as 2.57; with A549, 3.08; with DU145 it was 2.03; in the assay with FB, 2.51; in the assay with HEPG2, 1.47; in the assay with OVCAR4, 3.13.
Regarding `CC(=O)O[C@]1(C(C)=O)CC[C@H]2[C@@H]3C[C@H](C)C4=CC(=O)CC[C@]4(C)[C@H]3CC[C@@]21C` [Medroxyprogesterone acetate], the Euclidean distance in the assay on 786-O came to 1.02; with A549, 1.4; in the assay on DU145, 1.65; in the assay on FB, 1.31; in the assay on HEPG2, 1; in the assay with OVCAR4, 1.06.
With `NC[C@H]1O[C@H](O[C@H]2[C@H](O)[C@@H](O[C@H]3O[C@H](CO)[C@@H](O)[C@H](N)[C@H]3O)[C@H](N)C[C@@H]2N)[C@H](N)C[C@@H]1O` [Tobramycin], the Euclidean distance with 786-O worked out at 0.897; in the assay with A549 it was 1.31; in the assay on DU145, 1.34; with FB it was 0.987; in the assay on HEPG2, 0.563; with OVCAR4 it was 1.4.
In the case of `OCCN1CCN(CC/C=C2/c3ccccc3Sc3ccc(C(F)(F)F)cc32)CC1` [Flupenthixol dihydrochloride], the Euclidean distance in the assay on 786-O came to 1.63; in the assay on A549, 2.21; with DU145, 1.71; with FB it was 2.52; with HEPG2, 2.68; with OVCAR4, 2.01.
